# Assay results published in ChEMBL document CHEMBL1961873, “Compounds: GSK PKIS; Assays: Nanosyn kinase panel” (2012).
# “And” between values parts separate entries of the source, which are not always exact repeats. Equal values may be shown once.
# Molecular target: Tyrosine-protein kinase Fes/Fps (Homo sapiens) (UniProt P07332);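 also: mean inhibition of FES from the GSK PKIS kinase inhibitor screening set, assayed by Nanosyn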
# Conditions: at 1 µM
# Tyrosine-protein kinase Fes/Fps (Homo sapiens), sequence (P07332 whole entry): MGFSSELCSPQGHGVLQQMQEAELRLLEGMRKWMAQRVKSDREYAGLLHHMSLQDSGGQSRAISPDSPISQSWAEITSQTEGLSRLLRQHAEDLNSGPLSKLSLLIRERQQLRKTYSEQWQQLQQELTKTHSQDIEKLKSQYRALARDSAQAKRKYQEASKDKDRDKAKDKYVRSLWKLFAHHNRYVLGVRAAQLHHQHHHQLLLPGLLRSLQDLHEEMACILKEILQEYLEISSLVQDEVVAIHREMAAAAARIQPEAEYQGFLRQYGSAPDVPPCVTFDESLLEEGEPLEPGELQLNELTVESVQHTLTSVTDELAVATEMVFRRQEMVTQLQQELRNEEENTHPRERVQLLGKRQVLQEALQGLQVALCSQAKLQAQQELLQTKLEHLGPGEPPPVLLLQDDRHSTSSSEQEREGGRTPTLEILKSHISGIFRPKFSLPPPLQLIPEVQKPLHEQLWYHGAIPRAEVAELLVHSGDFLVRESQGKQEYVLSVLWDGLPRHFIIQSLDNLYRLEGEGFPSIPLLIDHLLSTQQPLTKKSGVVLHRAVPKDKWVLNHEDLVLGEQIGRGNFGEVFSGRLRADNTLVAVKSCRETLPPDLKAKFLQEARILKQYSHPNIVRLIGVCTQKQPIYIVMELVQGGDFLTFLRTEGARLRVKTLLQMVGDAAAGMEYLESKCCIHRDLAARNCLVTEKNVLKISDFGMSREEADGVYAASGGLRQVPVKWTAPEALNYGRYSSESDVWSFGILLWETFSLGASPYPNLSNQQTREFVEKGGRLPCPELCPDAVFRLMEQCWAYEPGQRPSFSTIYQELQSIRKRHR
row,Structure (SMILES),inhibition
1,CC1=C(C(=O)Nc2ccc3[nH]nc(C)c3c2)C(c2ccc(C(F)(F)F)cc2)CC(=O)N1 (configuration not stated),2.34%
2,COc1cc(N2CCN(C(C)C)CC2)ccc1Nc1nc(Nc2cccc3ncccc23)c2cc[nH]c2n1,10%
3,COc1cc(Nc2ncc(-c3ccccc3)o2)cc(OC)c1,3.89%
4,COc1cccc(Nc2nccc(-c3cnn4ncccc34)n2)c1,50.3%
5,O=C(Nc1n[nH]c2nnc(-c3cccnc3)cc12)C1CC1,-1.66%
6,CN1CCN(Cc2ccc(-c3cc4ncnc(Nc5ccc(OCc6cccc(F)c6)c(Cl)c5)c4s3)o2)CC1,6.42% and 6.83%
7,CCCNc1cccc(-n2ncc3c(N/N=C/c4ccncc4)ncnc32)c1,5.6%
8,CS(=O)(=O)Nc1ccc(-c2ccc3c(NC(=O)C4CC4)n[nH]c3c2)cc1,4.38%
9,COc1cccc(-n2ncc3c(N/N=C/c4ccc(C(=O)NCCN(C)C)cc4)ncnc32)c1,3.63%
10,O=C(O[C@H]1CN[C@H](C#Cc2cc3ncnc(Nc4ccc(OCc5cccc(F)c5)c(Cl)c4)c3s2)C1)N1CCOCC1,3.5%
11,O=C(O[C@H]1CN[C@H](C#Cc2cc3ncnc(Nc4ccc5c(cnn5Cc5ccccc5)c4)c3s2)C1)N1CCOCC1,-1.2%
12,CCn1c(-c2nonc2N)nc2cncc(C(=O)NCCNC)c21,4.8%
13,O=C(O[C@H]1CN[C@H](C#Cc2cc3ncnc(Nc4ccc5c(ccn5Cc5cc(F)ccc5F)c4)c3s2)C1)N1CCOCC1,3.52%
14,c1ccc(-c2n[nH]cc2-c2ccnc(-c3ccc(OCCn4ccnc4)cc3)c2)nc1,-0.73%
15,COc1cc2c(cc1Nc1nc(Nc3cccc(F)c3C(N)=O)c3cc[nH]c3n1)N(C(=O)CN1CCN(C(C)C)CC1)CC2,59.2%
16,CNC(=O)c1cncc(/C=C/c2ccccc2C)c1,1.6%

row,Structure (SMILES),inhibition
1,N#Cc1cccc(Nc2ncc(-c3ccccc3)o2)c1,1.79%
2,CCN1CCC(C(=O)Nc2n[nH]c3nnc(-c4cccc(F)c4F)cc23)CC1,-1.05%
3,Nc1nonc1-c1nc2cnccc2n1C1CC1,3.51% and 0.87%
4,O=C1Nc2ccccc2/C1=C1\CCc2cc(O)ccc21,6.81%
5,Fc1ccc(Nc2nccc(-c3c(-c4ccc(C(F)(F)F)cc4)nn4ncccc34)n2)cc1F,3.35%
6,CCS(=O)(=O)c1ccc(OC)c(Nc2ncc(-c3cccc(F)c3)o2)c1,4.79%
7,OCCCNc1nccc(-c2c(-c3ccc(F)cc3)nn3cc(C(F)(F)F)ccc23)n1,2.62%
8,CN(c1ccc(NC(=O)NCCN2CCOCC2)cc1)c1ccnc(Nc2ccc(CS(C)(=O)=O)cc2)n1,7.78%
9,Nc1nccc(-c2c(-c3ccc(F)cc3)ncn2C2CCNCC2)n1,-3.68% and -0.18%
10,CC1(C)CC(n2cnc(-c3ccc(F)cc3)c2-c2ccnc(N)n2)CC(C)(C)N1,-0.76%
11,Cn1c(-c2nonc2N)nc2cnccc21,3.53%
12,COc1ccc2ncn(-c3cc(O[C@H](C)c4ccccc4C(F)(F)F)c(C(N)=O)s3)c2c1,0.25%
13,Cc1c2ccc(N(C)c3ccnc(Nc4cccc(S(N)(=O)=O)c4)n3)cc2nn1C,56.1%
14,CNC(=O)c1ncccc1Nc1nc(Nc2cc3c(cc2OC)CCCN3C(=O)CN(C)C)nc2[nH]ccc12,80.6%
15,COC(=O)Nc1nc2cc(Oc3ccc(NC(=O)Nc4ccccc4)cc3)ccc2[nH]1,1.32%

# Molecular target: Fibroblast growth factor receptor 1 (Homo sapiens) (UniProt P11362);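 also: values are reported as mean percent inhibition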
# Sequence (P11362 22-822 limits assumed): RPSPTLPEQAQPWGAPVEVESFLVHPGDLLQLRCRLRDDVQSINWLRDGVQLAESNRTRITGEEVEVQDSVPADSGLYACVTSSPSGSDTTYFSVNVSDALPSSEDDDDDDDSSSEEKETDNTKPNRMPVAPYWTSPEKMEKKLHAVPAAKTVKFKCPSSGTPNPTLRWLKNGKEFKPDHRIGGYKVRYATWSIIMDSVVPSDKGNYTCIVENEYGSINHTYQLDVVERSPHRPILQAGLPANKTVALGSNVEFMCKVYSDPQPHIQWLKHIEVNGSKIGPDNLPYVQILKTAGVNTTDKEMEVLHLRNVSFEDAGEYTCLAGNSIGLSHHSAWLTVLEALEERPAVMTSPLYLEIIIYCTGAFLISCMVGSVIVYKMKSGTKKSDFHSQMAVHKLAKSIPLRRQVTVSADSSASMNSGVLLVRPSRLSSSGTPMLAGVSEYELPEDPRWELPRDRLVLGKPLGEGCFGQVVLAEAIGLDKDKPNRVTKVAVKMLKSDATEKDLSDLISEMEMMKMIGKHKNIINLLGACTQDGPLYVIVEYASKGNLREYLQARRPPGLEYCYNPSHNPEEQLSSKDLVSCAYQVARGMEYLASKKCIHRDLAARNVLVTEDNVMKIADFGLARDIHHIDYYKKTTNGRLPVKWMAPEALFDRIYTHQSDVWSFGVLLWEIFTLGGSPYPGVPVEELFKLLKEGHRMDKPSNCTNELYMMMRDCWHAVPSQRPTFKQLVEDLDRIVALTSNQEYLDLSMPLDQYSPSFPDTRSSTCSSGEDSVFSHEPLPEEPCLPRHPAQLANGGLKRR
# Conditions: at 0.1 µM
row,Structure (SMILES),inhibition
1,CC1=C(C(=O)Nc2ccc3[nH]nc(C)c3c2)C(c2ccc(C(F)(F)F)cc2)CC(=O)N1 (configuration not stated),-0.57%
2,COc1cc(N2CCN(C(C)C)CC2)ccc1Nc1nc(Nc2cccc3ncccc23)c2cc[nH]c2n1,-4.53%
3,COc1cc(Nc2ncc(-c3ccccc3)o2)cc(OC)c1,2.6%
4,COc1cccc(Nc2nccc(-c3cnn4ncccc34)n2)c1,-2.04%
5,O=C(Nc1n[nH]c2nnc(-c3cccnc3)cc12)C1CC1,-0.17%
6,CN1CCN(Cc2ccc(-c3cc4ncnc(Nc5ccc(OCc6cccc(F)c6)c(Cl)c5)c4s3)o2)CC1,2.24% and 7.51%
7,CCCNc1cccc(-n2ncc3c(N/N=C/c4ccncc4)ncnc32)c1,0.48%
8,CS(=O)(=O)Nc1ccc(-c2ccc3c(NC(=O)C4CC4)n[nH]c3c2)cc1,6.04%
9,COc1cccc(-n2ncc3c(N/N=C/c4ccc(C(=O)NCCN(C)C)cc4)ncnc32)c1,4.74%
10,O=C(O[C@H]1CN[C@H](C#Cc2cc3ncnc(Nc4ccc(OCc5cccc(F)c5)c(Cl)c4)c3s2)C1)N1CCOCC1,1.16%
11,O=C(O[C@H]1CN[C@H](C#Cc2cc3ncnc(Nc4ccc5c(cnn5Cc5ccccc5)c4)c3s2)C1)N1CCOCC1,-2.97%
12,CCn1c(-c2nonc2N)nc2cncc(C(=O)NCCNC)c21,2.05%
13,O=C(O[C@H]1CN[C@H](C#Cc2cc3ncnc(Nc4ccc5c(ccn5Cc5cc(F)ccc5F)c4)c3s2)C1)N1CCOCC1,-0.06%
14,c1ccc(-c2n[nH]cc2-c2ccnc(-c3ccc(OCCn4ccnc4)cc3)c2)nc1,-3.47%
15,COc1cc2c(cc1Nc1nc(Nc3cccc(F)c3C(N)=O)c3cc[nH]c3n1)N(C(=O)CN1CCN(C(C)C)CC1)CC2,11.4%
16,CNC(=O)c1cncc(/C=C/c2ccccc2C)c1,4.11%

row,Structure (SMILES),inhibition
1,N#Cc1cccc(Nc2ncc(-c3ccccc3)o2)c1,-4.35%
2,CCN1CCC(C(=O)Nc2n[nH]c3nnc(-c4cccc(F)c4F)cc23)CC1,-4.59%
3,Nc1nonc1-c1nc2cnccc2n1C1CC1,13.1% and 2.25%
4,O=C1Nc2ccccc2/C1=C1\CCc2cc(O)ccc21,8.16%
5,Fc1ccc(Nc2nccc(-c3c(-c4ccc(C(F)(F)F)cc4)nn4ncccc34)n2)cc1F,7.42%
6,CCS(=O)(=O)c1ccc(OC)c(Nc2ncc(-c3cccc(F)c3)o2)c1,12.7%
7,OCCCNc1nccc(-c2c(-c3ccc(F)cc3)nn3cc(C(F)(F)F)ccc23)n1,6%
8,CN(c1ccc(NC(=O)NCCN2CCOCC2)cc1)c1ccnc(Nc2ccc(CS(C)(=O)=O)cc2)n1,1.48%
9,Nc1nccc(-c2c(-c3ccc(F)cc3)ncn2C2CCNCC2)n1,-5.66% and -0.16%
10,CC1(C)CC(n2cnc(-c3ccc(F)cc3)c2-c2ccnc(N)n2)CC(C)(C)N1,6.46%
11,Cn1c(-c2nonc2N)nc2cnccc21,4.78%
12,COc1ccc2ncn(-c3cc(O[C@H](C)c4ccccc4C(F)(F)F)c(C(N)=O)s3)c2c1,1.11%
13,Cc1c2ccc(N(C)c3ccnc(Nc4cccc(S(N)(=O)=O)c4)n3)cc2nn1C,24.9%
14,CNC(=O)c1ncccc1Nc1nc(Nc2cc3c(cc2OC)CCCN3C(=O)CN(C)C)nc2[nH]ccc12,9.89%
15,COC(=O)Nc1nc2cc(Oc3ccc(NC(=O)Nc4ccccc4)cc3)ccc2[nH]1,-5.22%
